# From PubChem
# Dicer processing = human Dicer pre-microRNA cleavage inhibition; Q9UPY3; cat-ELCCA pre-miR-21 Dicer processing, chemiluminescence; stronger effect = higher value; z-score at 25 µM; 6% of 47,000 active; AID 1347074; in the data active = z-score above about 3, passing the limit was not always enough;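 note: plate controls were vehicle for no effect and no enzyme for full effect; higher signal means more uncleaved substrate so more Dicer inhibition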
# The depositor's hits bear a star. The sample as a whole holds a higher share of hits than the screen did.
SMILES,Dicer processing
O=C(Nc1cccnc1)c1ccco1,-4.1
CN(C)/C=N/C(=S)Nc1cccc(C(F)(F)F)c1,4.9*
COC(=O)c1cnc(Sc2ccccc2NC(=O)C(C)C)c([N+](=O)[O-])c1,-1.9
CN(C)/C=N/NC(=O)c1cc(C(C)(C)C)[nH]n1,0.2
CCC12CN3CC(CC)(CN(C1)C3c1ccccc1)C2=O (stereo not drawn),5.5*
Cc1cc(F)ccc1S(=O)(=O)N(C(=O)C(C)C)c1ccc2oc(=O)sc2c1,5*
Cc1nn(Cc2nnc(SCC(=O)C(C)(C)C)n2C)c(C)c1[N+](=O)[O-],-1.1
O=C(NC(=O)c1ccc(Oc2ccc(Cl)cc2)c([N+](=O)[O-])c1)NN1CCOCC1,0.51
O=C(Cc1ccc(Cl)cc1)c1ccc(O)cc1O,4.1*
O=C(Nc1cccc(O)c1)C1CC(c2cccc(Br)c2)=NO1 (stereo not drawn),0.55
Cn1c(=O)oc2cc(S(=O)(=O)Nc3ccccc3O)ccc21,1.5
Fc1ccc(C2NC(=S)NC3=C2CCc2ccccc23)cc1 (stereo not drawn),-1.9
CCc1cccc(C)c1N(C(=O)c1ccco1)C1=NCCC(=O)S1,9.3
N#CCCc1cccc(OCc2ccccc2)c1OCc1ccccc1,-0.24
O=C(NC(=S)NCc1ccncc1)c1ccccc1,3.4*
CC1CCc2c(sc(NC(=O)Nc3ccc(Cl)cc3)c2C(N)=O)C1 (stereo not drawn),1.6
COc1cc(C2c3c(oc4ccccc4c3=O)C(=O)N2c2ccccn2)ccc1OCc1ccccc1 (stereo not drawn),-0.4
O=C1C=C(NCc2ccco2)CC(c2ccccc2)C1 (stereo not drawn),1.2
Cn1c(NCCO)nc2c1c(=O)n(Cc1cccc(F)c1)c(=O)n2C,2.4
CCOc1cc(C2C(C(=O)OCc3ccccc3)=C(C)N=C3SCCC(=O)N32)ccc1OC(C)=O (stereo not drawn),-1.1
c1coc(CNc2nc3ccccc3n2CCN2CCOCC2)c1,5.1*
Cc1ccc2[nH]c(=O)cc(C(=O)OCC(=O)c3ccc(Br)cc3)c2c1,-0.05
CC12CN3CC(C)(CN(C1)C3c1ccccc1)C2O (stereo not drawn),-0.22
O=C1CSC(=S)N1CCc1ccc(Cl)cc1,-1.2
CC(=O)Oc1ccc2oc(C)c(C(=O)OC(C)C)c2c1,0.44
SMILES,Dicer processing
Nc1ncc(-c2nnnn2-c2ccc(F)cc2)c(C(F)(F)F)n1,1.8
NC(=O)CN1C(=O)/C(=C\c2ccc(F)cc2)N=C1c1ccccc1,0.21
COc1nc2c(c(=O)n(C)c(=O)n2C)n1Cc1c(F)cccc1Cl,0.81
Cc1nc(C)c(S(=O)(=O)N2CCC(C(=O)c3ccccc3)CC2)s1,-0.13
Cc1nn(-c2ccccc2)c2[nH]c3ccccc3c(=O)c12,1.3
CCn1nc(C)cc1-c1nnc(SCc2ccccc2)n1-c1ccc(Cl)cc1,0.35
O=C(Nc1ccc(C(F)(F)F)cc1Cl)Oc1ccccc1,0.36
CCOC(=O)C(=CNc1ccc(C(=O)OC)o1)C(=O)OCC,0.79
Cc1cc(Oc2ccnc3cc(Cl)ccc23)ccc1Cl,29*
CCOc1cc(CNc2ccc(O)cc2)cc(Br)c1OCc1cccs1,0.14
CCSc1nnc2c(n1)OC(c1ccc(O)c(O)c1)Nc1ccccc1-2 (stereo not drawn),2.3
Cc1ccccc1C1CC(=O)c2cnc3[nH]n(-c4ccccc4)c(=O)c3c2C1 (stereo not drawn),0.23
Cc1ccc(S(=O)(=O)N/N=C/C(=O)O)cc1,-1
Cc1cc(N=CNO)c2ccccc2n1,-0.52
Cc1ccc2oc(=O)n(Cc3ccc(OC(C)C)cc3)c2c1,3.2*
Cn1nccc1NS(=O)(=O)c1cc(Cl)c(Cl)cc1Cl,-0.18
Cc1nc(Nc2ncc3c(n2)CC(C)CC3=O)nc2ccccc12 (stereo not drawn),1.5
COc1cccc(CN2CCN(Cc3cccc4ccccc34)CC2)c1OC,0.42
CC(C)NC(=S)Nc1cccc2ccccc12,6.1*
CCc1ccccc1CSc1nc(C)cc(C)c1C#N,0.42
CSc1sc(C(=O)N/N=C/c2ccccc2)c2c1C1(CCC2)SCCS1,-0.39
O=C(NCC1CC1)NC(=O)c1ccccc1F,-0.44
CC(CC(=O)O/N=C/c1ccc(C#N)cc1)S(=O)(=O)c1ccc(Cl)cc1 (stereo not drawn),0.84
CCC(C)NC(=O)c1nn2c(c1Cl)NC(c1ccc(Cl)cc1)CC2C(F)(F)F (stereo not drawn),4.9*
Cc1ccc(O)c(C2=NN3C(C2)c2cc(Br)ccc2OC3c2cccnc2)c1 (stereo not drawn),5.2
O=C(CSc1nc2ccccc2nc1N1CCOCC1)N1CCN(c2ccccc2)CC1,2.8
Clc1ccc(OCc2ccccc2)cc1,0.84
CCOC(=O)c1sc(=S)n(-c2cc(C)ccc2C)c1N,5.2*
C[C@]12C=CC(=O)C=C1CC[C@H]1[C@@H]3C[C@@H](O)[C@](O)(C(=O)CO)[C@@]3(C)C[C@H](O)[C@@]12F,0.77
Clc1ccc2nc3c(nc2c1)Nc1ccccc1S3,0.76
